The values below come from PubChem BioAssay (NCI).

Each structure is given as a SMILES string. This is part of a sample that, as a whole, favours compounds with a hit. Of some 79,000 tested, about 15% had one in any assay. Calls of active or inactive are those of the source. Cut-off read from the data, not from the text of the source: active = growth inhibition above about 70%; inactive = the rest.

This experiment is described as follows: NCI Yeast Anticancer Drug Screen. Data for the mec2-1 strain (AID 157). The following applies: S. cerevisiae mec2-1 strain, at 33.0 µM, stronger effect = higher value. The gist of the method: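 Using mec2-1 yeast: add compound, measure growth, express inhibition versus vehicle-treated cultures.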
For `CN(C)CC(CN(C)C)C(=O)/C=C/c1ccc(Cl)cc1Cl`, the growth inhibition was 98% (active).
`c1ccc2c(c1)ccn2CCc1c[nH]c2ccccc12`: the growth inhibition is 0% (inactive).
As to `Cc1ccccc1NC(=O)c1c(C)oc2c1C(=O)c1ccccc1C2=O`, the growth inhibition was 19% (inactive).
For the molecule `CC(C)OC(=O)NNc1c(Cl)cc(Cl)cc1Cl`, the growth inhibition is 1% (inactive).
The figure for `COc1ccc2nc3cccc([N+](=O)[O-])c3c(NCCNCCO)c2c1` is 96% (active); for `COc1ccc2c(c1)CCCC(Br)C2=O` (stereo unspecified) it is 71% (active); for `CCC(OC(C)=O)C1CC(C(C)C)CCC1C` (stereo unspecified) it is 9% (inactive).
The figure for `O=S(=O)(c1cccc(C(F)(F)F)c1)N1c2ccccc2-n2cccc2C1c1cccnc1` (stereo unspecified) is 92% (active); for `c1ccc(-c2cc(C3CO3)c3ccccc3n2)cc1` (stereo unspecified) it is 7% (inactive); for `COc1ccc(/C=C2\SC(=S)N(/C=C3\C(=O)N(c4ccccc4)N=C3C)C2=O)cc1OC` it is 65% (inactive).
The figure for `CC1=CC(=C(c2ccc(N)c(C)c2)c2ccc(N)c(C)c2)C=CC1=N` is 37% (inactive).
As for `CC1C(c2ccccc2)SC(=N)N1C` (stereo unspecified), the growth inhibition was -1% (inactive).
As to `CC(/C=C/c1ccc([N+](=O)[O-])o1)=N/N1CC(CN2CCOCC2)OC1=O` (stereo unspecified), the growth inhibition is 29% (inactive).
The figure for `C=CC(C)(C)N1C(=O)C(C(C)=O)=C(O)C1Cc1c[nH]c2ccccc12` (stereo unspecified) is 21% (inactive).
The figure for `O=C1c2cccc3cccc(c23)C(=O)N1CCNCCN1C(=O)c2cccc3cccc(c23)C1=O` is 2% (inactive); for `Cc1ccc([N+](=O)[O-])c2c(NCCC[N+](C)(C)[O-])c3ccccc3nc12` it is -1% (inactive).
On to `COC(=O)C(Cc1c[nH]c2ccccc12)N1CN(C)c2ccccc2C1=O` (stereo unspecified), for which the growth inhibition is 5% (inactive).
On to `O=C(/N=N/C(=O)Oc1ccccc1)Oc1ccccc1`, for which the growth inhibition is -52% (inactive).
For the molecule `COc1cc([C@@H]2c3cc4c(cc3[C@@H](NC(=O)NO)[C@H]3COC(=O)[C@H]23)OCO4)cc(OC)c1O`, the growth inhibition is 1% (inactive).
As to `CC1(C)CC(=O)C(/C=N/c2nc(-c3ccc(Br)cc3)cs2)=C(O)C1`, the growth inhibition is 96% (active).
`CCOC(=O)/C(=C/c1cccc(Cl)c1)N(CC)CC`: the growth inhibition is 46% (inactive).
For `CC(C)OC(=O)NNc1cccc(Cl)c1` the value was 96% (active).
As for `CCC(=O)C1=C(O)c2cc(OC)ccc2CC1C(=O)OC` (stereo unspecified), the growth inhibition is 13% (inactive).
The figure for `O=S(=O)(NC1CCCC(c2ccccc2)C1)c1ccccc1` (stereo unspecified) is 0% (inactive); for `COc1ccc2nc3cccc([N+](=O)[O-])c3c(NCCCCCC(=O)O)c2c1` it is 98% (active).
For `CCO/C=C1\SC(=S)N(c2ccc(OCC)cc2)C1=O` the value was -41% (inactive); for `COc1cc(OC)c(CSCC(NC(=O)OCC2c3ccccc3-c3ccccc32)C(=O)O)c(OC)c1` (stereo unspecified), 96% (active).
The figure for `COC(=O)c1ccccc1N=NNc1cccc(SC)c1` is 93% (active).
With `CC1=NN(C(=O)c2ccccc2O)C(=O)/C1=C/c1ccco1`, the growth inhibition was 91% (active).
Regarding `COc1ccccc1NC(=O)c1ccc(Cl)cc1`, the growth inhibition is -6% (inactive).
For `CC(C)=CCC/C(C)=C/CN1C(=O)C=CC1=O` the value was 100% (active); for `O=C1CSC(c2ccccc2)N1c1ccc(-c2ccc(-n3c(-c4ccccc4)nc4ccccc4c3=O)cc2)cc1` (stereo unspecified), 4% (inactive); for `N#CC1OB(O)c2ccccc21` (stereo unspecified), 1% (inactive).
As to `O=C(NCCNCCNC(=O)c1cc(-c2ccccc2)nc2ccccc12)c1cc(-c2ccccc2)nc2ccccc12`, the growth inhibition was -2% (inactive).
Consider `Brc1ccc(B2Nc3ccccc3N2)cc1`, for which the growth inhibition is 31% (inactive).
As to `CCOP(=O)(OCC)/C(C#N)=C/c1cccc(Oc2ccccc2)c1`, the growth inhibition was 97% (active).
